Data reported in PubChem BioAssay (NCATS).
Calls of active or inactive are those of the source. Calls follow the shape of the dose curve; as a rule, active = well fitted curve in the direction sought with a large enough effect; inconclusive = small, poorly fitted or top-dose-only effect, or effect the other way, or another doubt; inactive = no such curve, though single readings can be large or run the other way.

Assay: Inducers of the Endoplasmic Reticulum Stress Response (ERSR) in human glioma: Validation (AID 504836)
Settings: human glioma cells, ER stress response reporter; series mostly up to 38.3 µM
Method in brief: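 Stably transfected U87-MG glioma cells carrying a GRP78-based luciferase sensor; 16 h compound incubation. Luminescence end-point read 10 min after Bright-Glo addition at room temperature.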

SMILES | outcome
CCCCNc1cc(C(=O)O)cc(S(N)(=O)=O)c1Oc1ccccc1 | inactive
CN1CCN(C2Cc3ccccc3Sc3ccc(Cl)cc32)CC1 (stereo not given) | inactive
CCc1cccc2c3c([nH]c12)C(CC)(CC(=O)O)OCC3 (stereo not given) | inactive
Cc1cc(C(C)(C)C)c(O)c(C)c1CC1=NCCN1 | inactive
C[N+](C)(C)CCOC(=O)CCC(=O)OCC[N+](C)(C)C | inactive
CN(C)CCN(Cc1cccs1)c1ccccn1 | inactive
CN(C)CCCN1c2ccccc2Sc2ccc(C(F)(F)F)cc21 | inactive
CC(C)COCC(CN(Cc1ccccc1)c1ccccc1)N1CCCC1 (stereo not given) | inactive
c1cnc(N2CCN(Cc3ccc4c(c3)OCO4)CC2)nc1 | inactive
COc1ccc2c(c1OC)C(=O)O[C@@H]2[C@H]1c2c(cc3c(c2OC)OCO3)CCN1C | inactive
c1ccc([C@H]2CN3CCSC3=N2)cc1 | inactive
CSc1ccc(C(=O)c2[nH]c(=O)[nH]c2C)cc1 | inactive
CC(C(O)c1ccc(O)cc1)N1CCC(Cc2ccccc2)CC1 (stereo not given) | inactive
NCCc1ccc(O)c(O)c1 | inactive
Cc1cc(C(C)(C)C)cc(C)c1CC1=NCCN1 | inactive
CC1=C(CC(=O)O)c2cc(F)ccc2/C1=C\c1ccc(S(C)=O)cc1 (stereo not given) | inactive
CN(C)CCC(c1ccccc1)c1ccccn1 (stereo not given) | inactive
CCCCNc1c(C(=O)OCC)c(C)nc2c1cnn2CC | inactive
O=C(Nc1ccc([N+](=O)[O-])cc1Cl)c1cc(Cl)ccc1O | inactive
Nc1c2c(nc3ccccc13)CCCC2 | inactive

SMILES | outcome
C=Cc1c(C)c2cc3[nH]c(cc4nc(cc5nc(cc1[nH]2)C(C)=C5CCC(=O)O)C(CCC(=O)O)=C4C)c(C)c3C=C | inactive
Cc1cc(C)c(/C=C2\C(=O)Nc3ccccc32)[nH]1 | inactive
C[N+](C)(C)CCCCCCCCCC[N+](C)(C)C | inactive
O=C(c1ccc(F)cc1)C1CCN(CCn2c(=O)[nH]c3ccccc3c2=O)CC1 | inactive
Clc1ccc(Cn2c(CN3CCCC3)nc3ccccc32)cc1 | inactive
Nc1c2c(nc3ccccc13)CCCC2O (stereo not given) | inactive
O=C1N(c2ccccc2)c2ccccc2C1(Cc1ccncc1)Cc1ccncc1 | inactive
O=C(O)c1cccnc1Nc1cccc(C(F)(F)F)c1 | inactive
COCCOC(=O)C1=C(C)NC(C)=C(C(=O)OC/C=C/c2ccccc2)C1c1cccc([N+](=O)[O-])c1 (stereo not given) | inactive
COCCc1ccc(OCC(O)CNC(C)C)cc1 (stereo not given) | inactive
CN(C)C(=O)Oc1cccc([N+](C)(C)C)c1 | inactive
CSc1ccc2c(c1)C(N1CCN(C)CC1)Cc1ccccc1S2 (stereo not given) | inactive
O=C(O)CP(=O)(O)O | inactive
C(=C\c1ccccc1)/CN1CCN(C(c2ccccc2)c2ccccc2)CC1 | inactive
O=C(O)CN(CCOCCOCCN(CC(=O)O)CC(=O)O)CC(=O)O | inactive
CCCCC1C(=O)N(c2ccccc2)N(c2ccccc2)C1=O | inactive
CC(C)NCC(O)COc1ccc(COCCOC(C)C)cc1 (stereo not given) | inactive
COc1ccccc1N1CCN(CCCNc2cc(=O)n(C)c(=O)n2C)CC1 | inactive
CC(C)(C)c1ccc(C(=O)CCCN2CCC(OC(c3ccccc3)c3ccccc3)CC2)cc1 | inactive
Oc1ccc(/C=C/c2cc(O)cc(O)c2)cc1 | inactive
